Data on four compounds can be found in PubChem BioAssay (EPA / NIEHS).

Molecules are shown by their SMILES. The source made the active and inactive calls. The calls were made as follows: active = hit-call score of the fitted dose curve at least 0.9, where 1 is the maximum; inactive = score below 0.9.

Read-out in assay [1]: Transforming growth factor beta 1 (TGFb1), TGFB1 (gene 7040)
The assay is described as follows: BSK_KF3CT_TGFb1: BioMAP Diversity Plus: KF3CT Assay for Transforming growth factor beta 1 (TGFb1) Biomarker Activity (AID 2283072). Particulars: primary human keratinocytes with fibroblasts; actives raise or lower the signal. A digest of the protocol: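 Human keratinocyte/foreskin fibroblast co-culture; TGF-b1 measured by ELISA 24 h after dosing, fitted bidirectionally versus DMSO. Cytotoxicity checked in parallel cultures by total protein (SRB staining, 560 nm).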

Read-out in assay [2]: Matrix Metallopeptidase 9 (MMP9), MMP9 (gene 4318)
Briefly: BSK_KF3CT_MMP9: BioMAP Diversity Plus: KF3CT Assay for Matrix Metallopeptidase 9 (MMP9) Biomarker Activity (AID 2283074).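 As to AC50: MMP9 protein level quantified by ELISA in the co-culture.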 The settings on record: primary human keratinocytes with fibroblasts; actives raise or lower the signal. The essentials:
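Human keratinocyte and foreskin fibroblast co-culture exposed to chemicals for 24 h; MMP9 biomarker measured by ELISA, bidirectional fitting relative to DMSO; cytotoxicity tracked by SRB total protein staining in parallel cultures.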

Read-out in assay [3]: CD40, CD40 (gene 958)
Briefly: BSK_LPS_CD40: BioMAP Diversity Plus: LPS Assay for CD40 Biomarker Activity (AID 2283076). Particulars: primary human HUVEC with PBMC; actives raise or lower the signal. The essentials: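 ELISA readout of CD40 in HUVEC/PBMC co-culture (BSK_LPS system), 24 h post-dosing; bidirectional curve fit, DMSO baseline; parallel SRB total-protein staining for cytotoxicity.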

Read-out in assay [4]: E-selectin (Homo sapiens) (UniProt P16581)
Briefly: BSK_LPS_Eselectin: BioMAP Diversity Plus: LPS Assay for Eselectin Biomarker Activity (AID 2283077). The settings on record: primary human HUVEC with PBMC; actives raise or lower the signal. The essentials: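 ELISA readout of E-selectin, 24 h post-dose, HUVEC + PBMC co-culture (LPS system). Gain or loss of signal vs DMSO baseline, bidirectional fit.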

Read-out in assay [5]: Interleukin-8 (IL8), CXCL8 (gene 3576)
Briefly: BSK_LPS_IL8: BioMAP Diversity Plus: LPS Assay for Interleukin-8 (IL8) Biomarker Activity (AID 2283078). The settings on record: primary human HUVEC with PBMC; actives raise or lower the signal. A digest of the protocol: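 HUVEC + PBMC co-culture, LPS-activated; test chemicals dosed, IL-8 read by ELISA at 24 h. Bidirectional curve fit vs DMSO baseline (gain or loss of signal).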

The nature of assay [6]: BSK_LPS_SRB: Viability Assessment in the BioMAP Diversity Plus: LPS Assay (AID 2283079).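 Also: total protein by sulforhodamine B absorbance as a cytotoxicity measure; measured one day after compound addition; fitted in both directions against DMSO so loss or gain of signal counts.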 Particulars: primary human HUVEC with PBMC. The essentials: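 HUVEC + PBMC co-culture, LPS-stimulated; compound 24 h. 10% TCA fix, 0.1% SRB stain, A560. Bidirectional fit vs DMSO.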
Read-out in assay [7]: Interleukin-1 alpha (IL1a), IL1A (gene 3552)
The assay is described as follows: BSK_LPS_IL1a: BioMAP Diversity Plus: LPS Assay for Interleukin-1 alpha (IL1a) Biomarker Activity (AID 2283080). The settings on record: primary human HUVEC with PBMC; actives raise or lower the signal. A digest of the protocol: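 HUVEC/PBMC co-culture, LPS system; 24 h after dosing; IL-1a by ELISA; gain or loss of signal fitted bidirectionally vs DMSO baseline.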

Read-out in assay [8]: Monocyte Chemoattractant Protein-1 (MCP1), CCL2 (gene 6347)
The assay is described as follows: BSK_LPS_MCP1: BioMAP Diversity Plus: LPS Assay for Monocyte Chemoattractant Protein-1 (MCP1) Biomarker Activity (AID 2283081).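 As to AC50: secreted MCP-1 protein quantified by ELISA in culture supernatant.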 The settings on record: primary human HUVEC with PBMC; actives raise or lower the signal. A digest of the protocol:
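ELISA read-out of MCP-1 after 24 h chemical dosing of a human umbilical vein endothelial cell/peripheral blood mononuclear cell co-culture stimulated with LPS. Gain or loss of signal fitted relative to DMSO controls.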

Assay [9] is described as follows: BSK_LPS_PGE2: BioMAP Diversity Plus: LPS Assay for Prostaglandin E2 (PGE2) Biomarker Activity (AID 2283082). Particulars: primary human HUVEC with PBMC; actives raise or lower the signal. A digest of the protocol: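 HUVEC plus human PBMC co-culture stimulated with LPS; secreted PGE2 quantified by ELISA 24 h after chemical dosing. Activity fitted bidirectionally against DMSO baseline; parallel SRB staining (0.1% SRB after 10% TCA fixation, 560 nm) flags overt cytotoxicity.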

Read-out in assay [10]: Macrophage colony-stimulating factor (MCSF), CSF1 (gene 1435)
The assay is described as follows: BSK_LPS_MCSF: BioMAP Diversity Plus: LPS Assay for Macrophage colony-stimulating factor (MCSF) Biomarker Activity (AID 2283083). Particulars: primary human HUVEC with PBMC; actives raise or lower the signal. A digest of the protocol:
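HUVEC + PBMC co-culture (human primary), 24 h post-dose; M-CSF by ELISA; gain/loss of signal fitted bidirectionally vs DMSO baseline.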

Read-out in assay [11]: Tissue Factor, F3 (gene 2152)
Briefly: BSK_LPS_TissueFactor: BioMAP Diversity Plus: LPS Assay for Tissue Factor Biomarker Activity (AID 2283084). Particulars: primary human HUVEC with PBMC; actives raise or lower the signal. The essentials:
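HUVEC/PBMC co-culture, LPS-activated; CD142 ELISA read 24 h post-dose; bidirectional curve fit vs DMSO negative control.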

Read-out in assay [12]: Vascular cell adhesion molecule 1 (VCAM1), VCAM1 (gene 7412)
Briefly: BSK_LPS_VCAM1: BioMAP Diversity Plus: LPS Assay for Vascular cell adhesion molecule 1 (VCAM1) Biomarker Activity (AID 2283086). Particulars: primary human HUVEC with PBMC; actives raise or lower the signal. The essentials:
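Human umbilical vein endothelial cells co-cultured with PBMC and stimulated with LPS; VCAM-1 measured by ELISA 24 h after dosing. Bidirectional curve fitting against DMSO baseline; cytotoxicity tracked in parallel by SRB total-protein staining.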

Read-out in another assay: CD38, CD38 (gene 952)
Briefly: BSK_SAg_CD38: BioMAP Diversity Plus: SAg Assay for CD38 Biomarker Activity (AID 2283087). The settings on record: primary human HUVEC with PBMC; actives raise or lower the signal. A digest of the protocol:
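Human HUVEC plus PBMC co-culture stimulated with superantigen; CD38 measured by ELISA 24 h after chemical dosing. Fluorescence read-out, bidirectional fit against DMSO; cytotoxicity tracked in parallel by SRB and Alamar Blue.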

Read-out in assay [13]: CD40, CD40 (gene 958)
Briefly: BSK_SAg_CD40: BioMAP Diversity Plus: SAg Assay for CD40 Biomarker Activity (AID 2283088). The settings on record: primary human HUVEC with PBMC; actives raise or lower the signal. The essentials:
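HUVEC/PBMC co-culture, 24 h post-dose; CD40 by ELISA, fluorescence intensity; bidirectional fit vs DMSO negative control.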

Read-out in the next assay: CD69, CD69 (gene 969)
Briefly: BSK_SAg_CD69: BioMAP Diversity Plus: SAg Assay for CD69 Biomarker Activity (AID 2283089).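 As to AC50: cell surface CD69 protein quantified by ELISA with fluorescence detection.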 The settings on record: primary human HUVEC with PBMC; actives raise or lower the signal. The essentials: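 ELISA, fluorescence read-out: CD69 on human umbilical vein endothelial cell + PBMC co-culture, 24 h post-dosing. Gain or loss of signal fitted bidirectionally against DMSO baseline.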

Read-out in assay [14]: Monocyte Chemoattractant Protein-1 (MCP1), CCL2 (gene 6347)
The assay is described as follows: BSK_SAg_MCP1: BioMAP Diversity Plus: SAg Assay for Monocyte Chemoattractant Protein-1 (MCP1) Biomarker Activity (AID 2283090). Particulars: primary human HUVEC with PBMC; actives raise or lower the signal. A digest of the protocol: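 MCP-1 levels in the endothelial–PBMC SAg co-culture were quantified by ELISA at 24 h post-dosing; both increases and decreases versus DMSO scored. Cytotoxicity monitored by SRB total protein in parallel cultures.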

Read-out in assay [15]: E-selectin (Homo sapiens) (UniProt P16581)
Briefly: BSK_SAg_Eselectin: BioMAP Diversity Plus: SAg Assay for Eselectin Biomarker Activity (AID 2283091). Particulars: primary human HUVEC with PBMC; actives raise or lower the signal. The essentials: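 E-selectin ELISA readout at 24 h post-dosing in human umbilical vein endothelial cell/PBMC co-culture; gain or loss of signal fitted relative to DMSO baseline.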

Read-out in assay [16]: Tumor necrosis factor (Homo sapiens) (UniProt P01375)
The assay is described as follows: BSK_LPS_TNFa: BioMAP Diversity Plus: LPS Assay for Tumour Necrosis Factor alpha (TNFa) Biomarker Activity (AID 2283085). The settings on record: primary human HUVEC with PBMC; actives raise or lower the signal. A digest of the protocol: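 Human umbilical vein endothelial cells co-cultured with PBMC and stimulated with LPS. TNFa was measured by ELISA 24 h after chemical dosing, fitted bidirectionally relative to DMSO.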

Sequence of E-selectin (Homo sapiens) (P16581 whole entry, looked up): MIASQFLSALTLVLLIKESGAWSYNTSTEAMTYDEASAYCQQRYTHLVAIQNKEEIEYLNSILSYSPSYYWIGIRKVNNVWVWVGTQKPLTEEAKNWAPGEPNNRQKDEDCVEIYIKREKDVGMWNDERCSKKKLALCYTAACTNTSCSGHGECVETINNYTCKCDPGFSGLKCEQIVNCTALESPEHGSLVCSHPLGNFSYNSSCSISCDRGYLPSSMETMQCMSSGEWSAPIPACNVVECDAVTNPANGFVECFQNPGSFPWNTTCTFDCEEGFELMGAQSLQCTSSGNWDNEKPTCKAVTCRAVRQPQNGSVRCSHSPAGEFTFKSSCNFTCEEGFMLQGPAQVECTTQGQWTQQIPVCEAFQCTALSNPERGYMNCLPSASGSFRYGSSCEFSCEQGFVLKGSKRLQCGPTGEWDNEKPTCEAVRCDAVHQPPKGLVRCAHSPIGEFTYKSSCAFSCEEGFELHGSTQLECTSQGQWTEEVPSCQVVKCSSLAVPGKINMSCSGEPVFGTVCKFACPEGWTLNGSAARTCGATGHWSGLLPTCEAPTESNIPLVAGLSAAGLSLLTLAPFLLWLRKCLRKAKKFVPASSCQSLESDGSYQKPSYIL
Sequence of Tumor necrosis factor (Homo sapiens) (P01375 whole entry, looked up): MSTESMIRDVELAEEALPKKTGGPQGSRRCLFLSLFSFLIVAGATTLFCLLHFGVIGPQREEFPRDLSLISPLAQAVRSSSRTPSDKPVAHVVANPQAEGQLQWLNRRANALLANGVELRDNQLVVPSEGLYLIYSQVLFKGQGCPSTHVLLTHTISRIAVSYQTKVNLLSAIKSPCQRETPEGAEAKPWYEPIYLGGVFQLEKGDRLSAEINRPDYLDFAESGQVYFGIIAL

In general, AC50 refers to the concentration at which the activity in the assay is half-maximal. Turning to `CCOC(=O)C(C)Oc1ccc(Oc2nc3ccc(Cl)cc3o2)cc1` (configuration not stated), the outcome in [1] was “inactive”; with CD40, CD40 (gene 958) [3], “inactive”; in assay [4], “inactive”; in assay [5] it was “inactive”; in [6], “inactive”; in assay [7], “inactive”. In addition, the outcome in assay [8] is “inactive”; in assay [10] it was “inactive”; in [11], “inactive”; in assay [12], “inactive”; with CD69, CD69 (gene 969) it was “inactive”. For the same compound, the concentration at half-maximal activity (AC50) in [2] was 9.61 µM (active); in assay [9], 24.3 µM (active); with CD38, CD38 (gene 952) it was 23.6 µM (active); in the assay with CD40, CD40 (gene 958) [13], 12 µM (active); in [14], 20 µM (active); in assay [15] it was 20 µM (active).
As for `Oc1ccc(C(c2ccc(O)cc2)C(Cl)(Cl)Cl)cc1`, the outcome in [1] was inactive. Also, the half-maximal activity concentration (AC50) in assay [2] is 24.6 µM (active); in the assay with CD40, CD40 (gene 958) [3] it was 24.9 µM (active); in assay [6], 17 µM (active); in assay [7], 24.8 µM (active); in assay [8], 33.9 µM (active); in assay [9], 29.3 µM (active). In addition, the concentration at half-maximal activity (AC50) was 20 µM (active) in assay [10]; 37 µM (active) in assay [11]; 17.9 µM (active) in [12]; 27.4 µM (active) with CD38, CD38 (gene 952); 24.4 µM (active) with CD40, CD40 (gene 958) [13]; 20 µM (active) with CD69, CD69 (gene 969). Besides, the concentration at half-maximal activity (AC50) in [15] was 10.6 µM (active).
For the compound `C[C@]12CC[C@@H]3c4ccc(O)cc4C[C@@H](CCCCCCCCCS(=O)CCCC(F)(F)C(F)(F)F)[C@H]3[C@@H]1CC[C@@H]2O` (some centres not stated), the outcome in assay [1] was “inactive”; in [2] it was “inactive”; in the assay with CD40, CD40 (gene 958) [3] it was “inactive”; in assay [4] it was “inactive”; in assay [6], “inactive”; in [7], “inactive”. In addition, the outcome in assay [8] was “inactive”; in assay [9], “inactive”; in assay [10] it was “inactive”; in [11] it was “inactive”; in [12], “inactive”; with CD38, CD38 (gene 952), “inactive”. In addition, the outcome was “inactive” with CD40, CD40 (gene 958) [13]; “inactive” in the assay with CD69, CD69 (gene 969); “inactive” in [14]. In addition, the AC50 in [15] is 3.51 µM (active).
As for `CC(=O)[C@H]1CC[C@H]2[C@@H]3CCC4=CC(=O)CC[C@]4(C)[C@H]3CC[C@]12C`, the result in assay [2], in assay [7], in assay [9], in assay [10], in assay [11] and in assay [16] was inactive. For the same compound, the result in assay [12] and in assay [14] was inactive. The AC50 with CD40, CD40 (gene 958) [3] was 20 µM (active); in [4], 25.3 µM (active); in assay [6], 8 µM (active); in assay [8] it was 25 µM (active); in the assay with CD38, CD38 (gene 952), 25.7 µM (active); in the assay with CD40, CD40 (gene 958) [13] it was 20 µM (active). In addition, the concentration at half-maximal activity (AC50) in [15] was 1.01 µM (active).
